Measured values reported in PubChem BioAssay AID485350 (ICCB-Longwood Screening Facility, Harvard Medical School, 2010).
Among all 84,000 compounds or so, about 95 (0.1%) were called active. No stated cut-off is given here; in the data, active means inhibition above about 25% (passing the limit was not always enough); inactive means the rest. The entries come from a sample that favours actives as a whole.

What follows are compounds tested on BasE (2,3-dihydroxybenzoate-AMP ligase), Acinetobacter baumannii ATCC 17978 (assay: inhibitors of A. baumannii BasE – biochemical, Acinetobacter baumannii ATCC 17978, fluorescence polarization, primary screen (AID 485350;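 further: 0% = negative plate control signal and 100% = positive plate control signal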)). Details: purified BasE, fluorescence polarization binding displacement; active compounds read high; concentration not given here.

inhibition, inactive:
Cn1c(N)c(C(=O)NCc2ccccc2)c2nc3ccccc3nc21 -1.54%
CCOC(=O)c1nn(-c2ccccc2)c(=O)cc1OCC 0.32%
Cc1cc(Oc2ccc3c(c2)OCO3)nc2ccccc12 6.24%
CCN(CC(=O)NCc1cccs1)C(=O)c1ccc2c(c1)SC1=NS(=O)(=O)CCN12 0.92%
O=C(c1ccc(S(=O)(=O)N2CCOCC2)cc1)N1CCn2c1nc1ccccc12 -1.29%
CCn1c2ccccc2c2nnc(SCC(=O)NCCc3ccc(OC)c(OC)c3)nc21 -1.45%
O=C(C1=Cc2sc3c(c2CS1)CCCC3)N1CCCC1 0.06%
CCOC(=O)c1cc(-c2ccc(S(=O)(=O)N(C)Cc3cnn(-c4ccccc4)c3)s2)on1 -0.03%
Cc1cccc(C(CC(=O)NCc2cccs2)n2cccc2)c1 (configuration not stated) 1.33%
Oc1ccc(N=Cc2cn(-c3ccccc3)nc2-c2ccco2)cc1 -0.83%
COc1cc(OC)c(C2Nc3c(C)cc(C)cc3-c3cc(C)nn32)cc1OC (configuration not stated) 0.21%
O=C(NCC(c1ccco1)N1CCCCC1)c1ccc(S(=O)(=O)N2CCCC2)cc1 (configuration not stated) 1.67%
O=C1CN(C(=O)CSC2=Nc3ccccc3CS2)c2ccccc2N1 -1.75%
Cc1ccc(C2=NN(C(=O)CSc3nc(N)cc(N)n3)C(c3ccco3)C2)cc1 (configuration not stated) 2.13%
CCn1c(N2CCN(S(C)(=O)=O)CC2)nc2ccccc21 -0.64%
O=C(CSc1nnc(Cc2csc(Nc3cccc(Cl)c3)n2)o1)c1ccc2c(c1)OCCO2 -0.63%
COc1ccc(CNC(=O)c2cc3c(C)nccc3[nH]c2=O)cc1 0.94%
Cc1cc(C(=O)N/N=C/c2ccc(O)cc2)c2ccccc2n1 -0.11%
CC(=O)Nc1cccc(C(=O)OCC(=O)N2CCN(c3ccccc3)CC2)c1 0.21%
Cc1cc(C)n2nc(SCc3nc4ccc(Cl)cc4n3CCO)nc2n1 -0.85%
Cc1ccc(CN2CCC(CNC(=O)Cn3c(=O)oc4ccccc43)CC2)cc1 3.44%
Clc1ccc(/C=N/NCc2cn3ccsc3n2)cc1 0.12%
CC(C)C(NC(=O)C1CCCCC1)C(=O)O (configuration not stated) 3.11%
N#CSc1ccc(N2CCCCC2)cc1 1.12%
CCOC(=O)CC1=CSC(NC)N1c1c(C)cc(C)cc1C (configuration not stated) 0.61%
O=C1N(CNc2ccccc2)CCN1CNc1ccccc1 1.83%
COCCc1cc(C(F)(F)F)c2c(=O)n(C)c(=O)n(C)c2n1 -0.29%
CN(C)S(=O)(=O)c1ccc(C(=O)Nc2ccccc2C(=O)NCc2ccc3c(c2)OCO3)cc1 -2.15%
CCc1ccc(CCC(=O)O)cc1 1.07%
CC(c1ccccc1)N(C)CN1C(=O)c2ccccc2C1=O (configuration not stated) -0.8%
N#Cc1cccc(OC(=O)c2ccccc2)c1 1.16%
COc1cc2c(cc1OC)C(C)N(Cc1sc3ccccc3c1C)CC2 (configuration not stated) -2.07%
CS(=O)c1nc(-c2cccs2)cc(-c2ccccc2)c1C#N (configuration not stated) -2.06%
O=C(CC1SC(=Nc2ccccc2)NC1=O)NC1CC1 (configuration not stated) 0.62%
CCOC(=O)c1c(C)[nH]c(C(=O)CN2C(=O)NC(CC)(c3ccc(F)cc3)C2=O)c1C (configuration not stated) -1.75%
O=C(c1ccc2c(c1)C(=O)N(Cc1ccncc1)C2=O)N1CCN(S(=O)(=O)c2ccc(OC(F)(F)F)cc2)CC1 0.9%
CC1(C)CC(=O)C=C(N2CCN(c3ccccc3F)CC2)C1 0.11%
C=CCn1cc(/C=C(\C#N)C(=O)NC2CCCCC2)c2ccccc21 2.71%
O=C(OCC(=O)N1CCCc2ccccc21)c1cc2ccccc2oc1=O -0.7%
COC(=O)c1cccc(NS(=O)(=O)c2cccs2)c1 0.35%
C/C(N)=C(/C#N)C(=O)CSc1n[nH]c(C(C)C)n1 1.38%
c1snnc1C12CC3CC(CC(C3)C1)C2 -2.21%
COc1ccc(Cl)cc1NC(=O)CN1C(=O)CSC(C)C1=O (configuration not stated) 0.33%
O=C(O)Cc1ccc(C(F)(F)F)cc1 -1.44%
CO/N=C(/C(=O)N[C@@H]1C(=O)N2C(C(=O)[O-])=C(C[N+]3(C)CCCC3)CS[C@H]12)c1csc(N)n1 -0.27%
CCCCn1c(SCc2nnc(-c3cccs3)o2)nc2cc(S(N)(=O)=O)ccc21 -3.81%
Cc1ccc(Cl)cc1NC(=O)CSc1nc2c(oc3ccccc32)c(=O)n1C1CCCC1 0.55%
C=CCC(CC=C)(C(N)=O)c1ccccc1 2.87%
N#Cc1ccc(Cn2cc(Br)ccc2=O)cc1 0.99%
O=C1CSC(=Nc2ccccc2)N1S(=O)(=O)c1ccccc1 0.27%
CCOC(=O)/C=C1\SCC(=O)N1Cc1cc(Cl)cc2c1OCOC2 -0.76%
COc1ccc(O)c(C(=O)c2cnn(C(=O)c3ccc4c(=O)n5c(nc4c3)CCC5)c2)c1 -0.87%
NC(=O)C[n+]1cccc(C(N)=O)c1 -2.44%
O=C(NCc1ccc(-c2nc3ccccc3o2)cc1)c1ccccc1Br -0.19%
O=C(O)Cc1cc(=O)n(C2CCS(=O)(=O)C2)[nH]1 (configuration not stated) -0.2%
O=C(c1cc(-c2cccs2)on1)N1CCCC1 -0.81%
CCOc1ccnc2sc(C(=O)c3cccnc3)c(N)c12 1.88%
O=S(=O)(NCCC1=CCCCC1)c1ccc(Cl)cc1 -0.06%
Cc1[nH]c2ccccc2c1C1=CCN(S(=O)(=O)c2cccc3nsnc23)CC1 -2.27%
O=C(Oc1ccc2c3c(c(=O)oc2c1)CCC3)C1CCCCC1 2.18%
CC(Oc1coc(CN2CCN(Cc3ccccc3)CC2)cc1=O)c1ccccc1 (configuration not stated) -0.18%
CCOC(=O)Cn1c(=O)c(=O)n(C)c2c1c(C)nn2-c1ccccc1 -0.65%
Cc1ccsc1C(=O)OCc1nc2sc3c(c2c(=O)[nH]1)CCCC3 -0.18%
C(=C\c1ccccc1)/CNCCCN1CCOCC1 0.89%
Cc1ccc(S(=O)(=O)NC(c2ccccc2)c2nnc(-c3ccccc3)o2)cc1 (configuration not stated) -0.19%
CC1CN(C(=O)Cn2nc(-c3cccc(-n4cccc4)c3)oc2=O)CC(C)O1 (configuration not stated) -1.31%
NC(=O)CSc1nnc(SCCOc2ccccc2)s1 0.35%
CCc1c(C)nc2n(c1=O)C(CS(=O)(=O)c1ccc3ccccc3c1)CS2 (configuration not stated) 2.08%
COc1ccc(-n2cc3c(c(C#N)c2=N)CC(C)(C)CC3=O)c(OC)c1 -12.9%
CCOC(=O)C1=C(CN2CCn3cccc3C2C)NC(=O)NC1c1ccc(Cl)cc1 (configuration not stated) -0.37%
CNC(=O)c1ccc(N2CCOc3ccc(Cl)cc32)s1 -0.32%
Cc1ccc2cc(C#N)c(NCCNC(=O)Nc3ccccc3C)nc2c1 4.18%
CCOC(=O)CSc1ncnc2sc3c(c12)CCC3 -0.59%
O=C(c1cc(Cl)c(O)c(Cl)c1)N1CCc2ccccc2C1 3%
COc1ccc(OCCNS(=O)(=O)Cc2ccccc2)cc1 3.47%
CCC(CO)n1c(SCC(=O)Nc2ccc(C)c(C)c2)nc2cc(OC)c(OC)cc2c1=O (configuration not stated) 1.28%
Cc1cccc(C(=O)NCC(=O)NN)c1 0.12%
CC(=O)NCc1ccc(-c2csc(CC(=O)Nc3ccc(C)cc3C)n2)o1 0.82%
COc1ccccc1OCCCn1cc(/C=C2/C(=N)N3C=CSC3=NC2=O)c2ccccc21 2.49%
CC(C(=O)N1CCCc2ccccc21)n1nc(-c2cccs2)oc1=O (configuration not stated) -0.37%
COc1ccc(CNn2cnnc2SCc2ccc(F)cc2)cc1OC -1.54%
CN(C)S(=O)(=O)c1ccc(C(=O)OCC(=O)N2CCCCC2)cc1 0.92%
NNC(=O)c1ccc(COc2ccccc2)o1 -1.29%
Cc1cc(C)nc(SCC(=O)OCC(=O)N2CCc3ccccc32)n1 -2.45%
O=C(O)CN1CCN(C(c2ccccc2)c2ccccc2)CC1 1.06%
c1ccc(-n2nnnc2Sc2nnc3n2CCCCC3)cc1 -0.02%
CC(C)CN(CC(C)C)C(=O)C1CCN(S(=O)(=O)c2cccc3nsnc23)CC1 -0.22%
COC(=O)C1=CN(C(C)C)C=C(C(=O)OC)C1c1cccs1 -11.7%
COc1ccc(-n2c(-c3ccc(Cl)cc3)cnc2SCc2nccn2C)cc1 -1.16%
CCOC(=O)c1sc(=NC(C)=O)n(C)c1C -1.69%
COC(=O)Cc1c(C)n[nH]c1C 1.01%
COc1ccc(C)cc1NC(=O)C(OC(=O)c1ccc(Br)o1)c1ccccc1 (configuration not stated) -0.6%
Cc1ccc(N=C2C(=O)N(CN3CCCC(C)C3)c3ccccc32)cc1 (configuration not stated) 0.38%
Cc1ccccc1Nc1nc(N)nc(Cn2cc(Br)ccc2=O)n1 2.02%
Cc1c(CCC(C)C)c(NCCN2CCOCC2)n2c(nc3ccccc32)c1C#N 2.4%
Cc1nc(SCC(=O)NC(C)(C#N)C2CC2)c2c(C)c(C)sc2n1 (configuration not stated) -0.09%
Cc1nc2c(cnn2C(C)C)c(C)c1CCC(=O)OC(C)C(=O)Nc1ccc(C(N)=O)cc1 (configuration not stated) -3.6%
